Bioassay records (PubChem BioAssay)
A selection: hits, their analogues and other compounds. The true share with any hit is near 2.8%.
HSP90 inh = blocks HSP90-mediated luciferase refolding in reticulocyte lysate | actives 0.91% (n = 290,000) | AID 1789 | inhibition, % at 5.6 µM | Rabbit reticulocyte lysate, luciferase refolding luminescence, 3 h;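 active = inhibition above the screen-wide mean plus 3 SD, computed separately per campaign, cut at about 16% in these data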;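 note: 0% = DMSO wells and 100% = 60 µM geldanamycin wells; inhibitors lower the luminescence because luciferase stays unfolded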
SENP8 block-1 = SENP8 protease inhibition; purified SENP8, Z-RLRGG-aminoluciferin cleavage, luminescence; AID 2540; inhibition, % at 10 µM; actives 1.2% (n = 330,000); in the data active = inhibition above about 50%
SENP8 block-2 = blocks human SENP8 cleavage of Nedd8 substrate; Q96LD8; recombinant SENP8, Nedd8 substrate fluorescence; inhibition, % at 20 µM; actives 0.64% (n = 360,000); AID 602440; in the data active = inhibition mostly above about 40%, no sharp cut-off; inactive = mostly below about 27%
SENP7 inh = inhibitors of human SENP7 protease; Q9BQF6; recombinant SENP7, Z-RLRGG-aminoluciferin luminescence, 40 min; inhibition, % at 5 µM; actives 1.5% (n = 330,000); AID 434973;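 active = inhibition above about 50% at the single test dose, limit read from the data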;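 note: plate controls were DMSO with enzyme for no effect and no enzyme buffer wells for full effect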
Target sequence (Q9BQF6 706-1050 limits assumed): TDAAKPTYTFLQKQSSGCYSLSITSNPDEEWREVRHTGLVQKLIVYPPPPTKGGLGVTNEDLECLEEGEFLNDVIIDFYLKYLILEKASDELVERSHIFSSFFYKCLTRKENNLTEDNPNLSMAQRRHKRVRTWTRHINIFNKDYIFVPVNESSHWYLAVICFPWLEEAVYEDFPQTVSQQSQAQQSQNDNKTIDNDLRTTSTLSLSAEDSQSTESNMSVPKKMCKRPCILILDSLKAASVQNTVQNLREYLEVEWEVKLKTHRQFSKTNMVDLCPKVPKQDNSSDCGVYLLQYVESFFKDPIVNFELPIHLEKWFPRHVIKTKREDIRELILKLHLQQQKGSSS
SENP6 inh = SENP6 protease inhibition | Q9GZR1 | Recombinant SENP6 catalytic domain, aminoluciferin luminescence | inhibition, % at 10 µM | actives 1.8% (n = 330,000);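 active = inhibition above about 50% at the single tested dose, limit read from the data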;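 note: plate controls were DMSO wells with enzyme for no effect and DMSO wells lacking enzyme for full effect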
SENP8 conf = human SENP8 inhibition, confirmed. shares compounds with SENP7 inh. Recombinant SENP8, Z-RLRGG-aminoluciferin luminescence, 60 min. inhibition, % at 12.5 µM. actives 40% (n = 6,200). AID 488912;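 active = mean inhibition across replicates above about 50%, limit read from the data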
SENP6 conf = confirmation of human SENP6 protease inhibitors. shares compounds with SENP7 inh. recombinant SENP6, Z-RLRGG-aminoluciferin luminescence. inhibition, % at 12.5 µM. actives 58% (n = 6,200). AID 488915
SENP7 conf = confirmation of human SENP7 protease inhibitors; inhibition, % at 12.5 µM; actives 69% (n = 6,200); recombinant SENP7, Z-RLRGG-aminoluciferin luminescence, 40 min; AID 488917; shares compounds with SENP7 inh
Casp3 SENP sel = caspase-3 inhibition (SENP selectivity assay). shares compounds with SENP7 inh. purified caspase-3, Z-DEVD-aminoluciferin luminescence, 60 min. inhibition, % at 12.5 µM. actives 60% (n = 6,200). AID 488918;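 active = mean inhibition above about 50%, limit read from the data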;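 note: plate controls were enzyme with DMSO for no effect and wells without caspase-3 for full effect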
Target sequence (P42574 28-227 limits assumed): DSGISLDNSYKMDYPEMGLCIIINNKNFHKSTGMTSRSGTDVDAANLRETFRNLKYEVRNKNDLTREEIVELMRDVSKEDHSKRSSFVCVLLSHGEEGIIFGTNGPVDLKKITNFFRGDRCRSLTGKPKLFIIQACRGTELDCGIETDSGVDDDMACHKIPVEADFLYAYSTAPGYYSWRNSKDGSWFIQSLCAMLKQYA
Luc interf = counter-screen for SENP inhibitors: luminescence interference; inhibition, % at 12.5 µM; Pre-incubated SENP8/Z-RLRGG-aminoluciferin, luciferase luminescence interference; shares compounds with SENP7 inh; actives 39% (n = 6,200);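 active = mean inhibition above about 50% when retested at one dose, limit read from the data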;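 note: plate controls were DMSO wells with completed reaction for no effect and substrate without enzyme for full effect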
* = called active by the depositor; i = inactive; nt = no result shown.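 Rule for the calls, unless noted: active = mean inhibition above about 50% in the one-dose retest (limit read from the data); inactive = the rest.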

SMILES	HSP90 inh	SENP8 block-1	SENP8 block-2	SENP7 inh	SENP6 inh	SENP8 conf	SENP6 conf	SENP7 conf	Casp3 SENP sel	Luc interf
CCn1nnnc1SCC(=O)N1c2ccccc2CCc2ccccc21	-2	-2	-1	-6	-16	nt	nt	nt	nt	nt
Clc1ccc2oc(-c3ccccc3)nc2c1	0	63*	8	83*	-43	10	55*	91*	26	2
Cc1cccc(/C(N)=N/OC(=O)c2ccc3c(c2)OCO3)c1	4	97*	7	100*	98*	100*	100*	103*	98*	99*
CC1(c2ccc(Cl)cc2)NC(=O)N(CC(=O)NCCC2=CCCCC2)C1=O (stereo unspecified)	nt	-17	12	-7	-16	nt	nt	nt	nt	nt
Cc1cc(C=C2C(=O)c3ccccc3C2=O)c(C)n1-c1ccc(C(=O)O)cc1	0	-2	-15	1	-5	nt	nt	nt	nt	nt
CCCCOC(=O)Cn1c(=O)c2c(nc3n2CCCCN3c2ccc(C)cc2)n(C)c1=O	-1	1	-9	3	-3	nt	nt	nt	nt	nt
C/C(CS(=O)(=O)c1ccc(Cl)c(Cl)c1)=N/NC(N)=S	-3	1	31	0	-15	nt	nt	nt	nt	nt
Nc1cc(N)cc(-c2nc3ccccc3[nH]2)c1	3	7	-349	13	5	nt	nt	nt	nt	nt
CCN(CC)C(=O)CSc1nc2c(sc(=S)n2-c2ccccc2)c(=O)n1-c1ccc(OC)c(OC)c1	-3	-5	8	-6	5	nt	nt	nt	nt	nt
O=C(Nc1nccs1)c1ccc(-c2ccccc2Cl)o1	-4	62*	-76	70*	79*	66*	69*	-7	23	25
O=C(CNC(=O)c1ccccc1Cl)N/N=C/c1ccc([N+](=O)[O-])s1	0	9	28	13	70*	18	37	1	2	-2
Oc1ccc(Cl)cc1N=Nc1ccccc1	-2	43	4	67*	73*	-6	27	80*	23	7
O=C(O)CN1C(=O)/C(=C\c2ccc(OC(=O)c3ccco3)cc2)SC1=S	-3	59*	17	1	71*	66*	62*	79*	83*	69*
O=C(/C=C/Nc1ccccc1)c1ccccc1	-1	93*	-60	96*	100*	90*	96*	101*	96*	54*
CC1CC1C(=O)OCC(=O)Nc1cccc(S(=O)(=O)NC2=NCCCCC2)c1 (stereo unspecified)	0	0	22	-6	-15	nt	nt	nt	nt	nt
O=C(CCN1C(=O)/C(=C/c2ccccc2Cl)SC1=S)NN1CCOCC1	-2	45	14	52*	37	8	8	8	16	4
CC(C)Cc1cc(C(=O)Nc2cccnc2)no1	8	31	6	52*	48	45	43	76*	79*	55*
COc1cc(OC)c(-c2nc3ccccc3s2)cc1OC	-4	-10	-399	4	-8	nt	nt	nt	nt	nt
CC(C)C(=O)Nc1nnc(-c2ccco2)s1	-5	-7	-19	-7	-31	nt	nt	nt	nt	nt
CCCNS(=O)(=O)c1cc2c3c(c1)C(C)C(=O)N3CCC2 (stereo unspecified)	-4	-7	0	5	-8	nt	nt	nt	nt	nt
COc1cccc(/C=N/Nc2nc(C)cc(=O)[nH]2)c1OC	-5	-10	-61	-3	-23	nt	nt	nt	nt	nt
OCc1ccc(N=Nc2ccccc2)cc1	nt	24	20	55*	43	35	35	74*	52*	53*
O/C(=C\c1ccc2ccccc2n1)c1ccncc1	nt	90*	-115	97*	98*	94*	94*	102*	97*	94*
COc1ccc(/C=N/NS(=O)(=O)c2ccc(C)cc2)cc1OC(=O)c1ccccc1	0	9	10	3	2	nt	nt	nt	nt	nt
CCCCC(=O)Oc1c(S(=O)(=O)c2ccccc2)c(C)nn1C(C)(C)C	0	10	11	-4	3	nt	nt	nt	nt	nt
SMILES	HSP90 inh	SENP8 block-1	SENP8 block-2	SENP7 inh	SENP6 inh	SENP8 conf	SENP6 conf	SENP7 conf	Casp3 SENP sel	Luc interf
COc1cc(/C=C2\OC(=O)c3c(OC)cccc32)ccc1O	4	24	-402	47	64*	26	29	82*	58*	68*
COc1ccccc1-n1c(SCC(=O)NC2CCS(=O)(=O)C2)nc2cc([N+](=O)[O-])ccc21 (stereo unspecified)	-5	3	20	9	-6	nt	nt	nt	nt	nt
COc1ccccc1NC(=O)Cc1cccc2ccccc12	1	2	6	12	-35	nt	nt	nt	nt	nt
COc1cc(/C=C2\CC/C(=C\c3ccc(OCCO)c(OC)c3)C2=O)ccc1OCCO	-2	-14	-121	-14	-8	nt	nt	nt	nt	nt
CCN(CC)CC(=O)n1c2c(c3ccccc31)CCCC2	-4	0	11	7	-3	nt	nt	nt	nt	nt
O=C(Nc1cnc2ccccn2c1=O)c1ccc(Cl)cc1Cl	15	7	-140	69*	66*	57*	59*	76*	82*	22
c1ccc2[nH]c(-c3ccncc3)nc2c1	-4	1	-363	7	13	nt	nt	nt	nt	nt
O=c1ccnc(SCCc2ccccc2)[nH]1	6	-10	13	-13	-21	nt	nt	nt	nt	nt
COc1ccc(OC)c2c(C)cc(N3CCN(C(=O)c4ccc(Cl)cc4)CC3)nc12	3	42	-300	24	69*	12	5	5	3	-3
CC(=O)c1sc(N/N=C\c2ccc(N(C)C)cc2)nc1C	-1	31	-301	82*	77*	20	54*	95*	48	16
CCC(C)n1c(NC(=O)c2ccccc2)c(C#N)c2nc3ccccc3nc21 (stereo unspecified)	15	66*	i	44	90*	29	69*	46	3	0
CCNC(=O)CSc1nc2ccccc2c(=O)n1-c1cccc(OC)c1	3	4	-2	1	-8	nt	nt	nt	nt	nt
CCOC(=O)Cc1csc(N/N=C/c2ccccc2)n1	7	23	-45	42	45	nt	nt	nt	nt	nt
N#CCSc1ncnc2sc3c(c12)CCC3	-1	5	-10	0	-4	nt	nt	nt	nt	nt
Oc1ccc(C=Nc2cccc3ccccc23)c(O)c1	13	44	-435	33	70*	-7	2	1	9	1
O=C(Cc1cccs1)N/N=C\c1ccc([N+](=O)[O-])s1	2	9	29	13	34	nt	nt	nt	nt	nt
